This note sets out measurements from PubChem BioAssay AID624255 (Broad Institute, 2012).

Hit rate of the full screen: of about 77,000 compounds, about 4,600 (6%) were called active. Not shown: some 1% with an inconclusive outcome. The sample holds actives, similar compounds and a random draw of the others, so the mix is not that of the screen.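 How the source made its calls: active means mean inhibition above about 93%, with at least 55% of replicates each passing it (limit read from the data, passing the limit was not always enough); inconclusive means only one of those two conditions holds; inactive means neither condition holds.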

This experiment in a line: T. cruzi intracellular proliferation inhibitors, primary screen, cell-based, beta-gal Tulahuen parasites, NIH3T3 host, luminescence (AID 624255). The settings on record: T. cruzi beta-gal in NIH3T3, GalScreen luminescence, 90 h; at 8.34 µM; hits give high values.
As to `CO[C@H]1CN(C)C(=O)c2cc(NC(=O)C3CCCCC3)ccc2OC[C@H](C)N(C(=O)c2ccccc2)C[C@H]1C`, the inhibition is 7.09% (inactive). In the case of `C[C@H]1CN([C@@H](C)CO)S(=O)(=O)c2ccc(C#CC3CCCC3)cc2O[C@H]1CN(C)C(=O)Cc1ccncc1`, the inhibition was 118% (active).

As for `CNC(=O)C[C@H]1CC[C@@H]2[C@H](COc3ccc(NC(=O)Nc4cccc(F)c4)cc3C(=O)N2C)O1`, the inhibition is 14.8% (inactive). Then `CO[C@@H]1CN(C)C(=O)c2cc(NC(=O)C3CC3)ccc2OC[C@@H](C)N(C(=O)NC(C)C)C[C@@H]1C`, with 72% (inactive).

Regarding `COc1ccc(-c2ccc3c(c2)[C@H]2[C@H](CCN2C(=O)c2ccc4c(c2)OCO4)[C@@H](CO)N3)cc1`, the inhibition is 13.9% (inactive). Under `C[C@H](CO)N1C[C@H](C)[C@H](CN(C)CC2CC2)OCCCC[C@H](C)Oc2ccc(NS(=O)(=O)c3cccs3)cc2C1=O` stands 38% (inactive). Then `C[C@H](O)C#Cc1ccc2c(c1)O[C@H](CN(C)C(=O)C1CC1)[C@@H](C)CN([C@H](C)CO)S2(=O)=O`, with 13.9% (inactive); and `Cc1ccc(S(=O)(=O)N(C)C[C@@H]2OCCCC[C@@H](C)Oc3ccc(NS(=O)(=O)c4ccc(F)cc4)cc3C(=O)N([C@H](C)CO)C[C@H]2C)cc1`, with 110% (active); and `COc1ccc(CN(C)C[C@@H]2Oc3ccc(NS(=O)(=O)c4ccc(F)cc4)cc3C(=O)N([C@@H](C)CO)C[C@@H]2C)cc1`, with 11.1% (inactive). Then `CN1C[C@H](O)COC[C@H]2O[C@H](CC(=O)NC3CCC3)CC[C@@H]21`, with -61.9% (inactive). As for `CCC(=O)N(C)C[C@@H]1Oc2ncc(C#Cc3ccccc3)cc2C(=O)N([C@@H](C)CO)C[C@H]1C`, the inhibition was 87.1% (inactive).

In the case of `CNC(=O)C[C@@H]1CC[C@@H]2[C@H](COc3ccc(NC(=O)c4cccs4)cc3C(=O)N2C)O1`, the inhibition is 9.57% (inactive). Take `CNC(=O)C[C@@H]1CC[C@@H]2[C@@H](COc3ccc(NC(=O)Cc4cccs4)cc3C(=O)N2C)O1`: the inhibition was -40.4% (inactive). Then `COc1ccccc1C#Cc1ccc([C@@H]2[C@H](CO)N3CCCCN(CCC(F)(F)F)C[C@@H]23)cc1`, with 42.4% (inactive). Under `CC(C)NC(=O)Nc1ccc2c(c1)C(=O)N([C@@H](C)CO)C[C@H](C)[C@H](CN(C)S(=O)(=O)c1ccc(Cl)cc1)OCCCC[C@H](C)O2` stands 106% (active); under `COc1ccc(S(=O)(=O)N2CC[C@H]3[C@@H](CO)N(C)c4ccc(C#Cc5ccccc5OC)cc4[C@H]32)cc1`, 52% (inactive); under `CC(C)c1cn(CC[C@@H]2CC[C@@H](NC(=O)C3CC3)[C@H](CO)O2)nn1`, 10.2% (inactive). Then `Cc1ccc(S(=O)(=O)Nc2ccc3c(c2)C(=O)N([C@H](C)CO)C[C@@H](C)[C@H](CN(C)Cc2ccccc2)OCCCC[C@H](C)O3)cc1`, with 85.7% (inactive); and `COCC(=O)N(C)C[C@H]1Oc2cc(C#CC3CCCC3)ccc2S(=O)(=O)N([C@H](C)CO)C[C@@H]1C`, with 22.9% (inactive); and `CC(=O)N(C)C[C@@H]1Oc2cc(-c3cccnc3)ccc2S(=O)(=O)N([C@H](C)CO)C[C@H]1C`, with -140% (inactive).

Regarding `Cc1cccc(-c2ccc([C@@H]3[C@@H](CO)N4CCCCN(S(=O)(=O)c5cccs5)C[C@H]34)cc2)c1`, the inhibition was 118% (active). In the case of `C[C@@H]1CCCCO[C@H](CN(C)S(=O)(=O)c2ccccc2)[C@@H](C)CN([C@@H](C)CO)C(=O)c2cc(NS(=O)(=O)c3ccccc3)ccc2O1`, the inhibition was 78.8% (inactive). Then `C[C@@H](NC(=O)C[C@@H]1CC[C@H]2[C@@H](COC[C@@H](O)CN2C(=O)Nc2cccc(F)c2)O1)c1ccccc1`, with 33.4% (inactive); and `CO[C@@H]1CC[C@H]2CCOc3c(C#N)cccc3C(=O)N(C)C[C@@H](OC)[C@H](C)C(=O)N(C)C[C@@H]1O2`, with 20.8% (inactive).

As to `O=C(c1ccccc1)N1CC[C@H]2[C@H](CO)Nc3ccc(-c4ccc(F)cc4)cc3[C@H]21`, the inhibition was 59.1% (inactive).

In the case of `COc1cccc(C#Cc2ccc([C@@H]3[C@H](C#N)N[C@H]3CO)cc2)c1`, the inhibition was 101% (active). Turning to `C/C=C/c1ccc([C@H]2[C@@H](CNC(=O)NC(C)C)N(C(=O)C3CCC3)[C@H]2CO)cc1`, the inhibition was 7.28% (inactive). For the compound `O=C(C[C@H]1CC[C@@H]2[C@H](COC[C@@H](O)CN2Cc2cccc(-c3ccncc3)c2)O1)N1CCOCC1`, the inhibition was 65.1% (inactive). Under `O=C(Nc1ccccc1)N1CCCCN2[C@H](CO)[C@@H](c3ccc(C#Cc4ccccn4)cc3)[C@H]2C1` stands 108% (active). Under `C[C@@H](NC(=O)C[C@@H]1C[C@H]2c3cc(NC(=O)C4CCC4)ccc3O[C@H]2[C@@H](CO)O1)c1ccccc1` stands -32.2% (inactive). Then `CO[C@H]1CC[C@@H]2CCOc3c(C#N)cccc3C(=O)N(C)C[C@H](C)C(=O)N(C)C[C@H]1O2`, with 30.6% (inactive); and `CN1[C@@H]2CN(C(=O)c3ccc(F)cc3)c3ccccc3[C@@H]2[C@@H]1CO`, with -2.39% (inactive); and `C[C@@H]1CCCCO[C@@H](CN(C)CC2CC2)[C@@H](C)CN([C@H](C)CO)C(=O)c2cc(NC(=O)C3CCCCC3)ccc2O1`, with 89% (inactive). As for `CN(C)CC#Cc1ccc([C@H]2[C@H](CO)N3CCCCN(CC4CC4)C[C@@H]23)cc1`, the inhibition was -75.2% (inactive). As for `CC(C)NC(=O)N(C)C[C@@H]1Oc2ncc(-c3ccc(C(=O)N(C)C)cc3)cc2C(=O)N([C@H](C)CO)C[C@H]1C`, the inhibition was 35.4% (inactive).

A word on the inhibition: it is the change of the read-out against control, counted positive when it falls.
